Assay results from PubChem BioAssay (NCI).
The panel holds about 83,000 compounds, 20% with a hit somewhere; the sample as a whole holds those more often.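 Single-concentration screen, 48 h exposure, 96-well plates. Endpoint: percent growth. Below 10 = active.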 A number with no mark means an inactive call. Active and inactive are the calls of the source.

Experiments:
Experiment in all cases: NCI-60 one-dose screen, 48 h (100 = growth as untreated, 0 = no growth, -100 = all killed)
NCI-H522 lung = settings: 10 µM unless noted
A549/ATCC NSCLC = settings: 10 µM unless noted
SK-MEL-2 melanoma = settings: 10 µM unless noted
TK-10 renal = settings: 10 µM unless noted
ACHN renal = settings: 10 µM unless noted
CCRF-CEM leukemia = settings: 10 µM unless noted
SR leukemia = settings: 10 µM
RPMI-8226 leukemia = settings: 10 µM unless noted
OVCAR-5 ovarian = settings: 10 µM unless noted
OVCAR-4 ovarian = settings: 10 µM unless noted
SK-OV-3 ovarian = settings: 10 µM unless noted
IGROV1 ovarian = settings: 10 µM
HS 578T breast = settings: 10 µM unless noted
NCI/ADR-RES ovarian = settings: 10 µM unless noted
M14 melanoma = settings: 10 µM unless noted
EKVX NSCLC = settings: 10 µM unless noted
HCT-116 colon = settings: 10 µM unless noted
COLO 205 colon = settings: 10 µM

Structure (SMILES) | growth (NCI-H522 lung) | growth (A549/ATCC NSCLC) | growth (SK-MEL-2 melanoma) | growth (TK-10 renal) | growth (ACHN renal) | growth (CCRF-CEM leukemia) | growth (SR leukemia) | growth (RPMI-8226 leukemia) | growth (OVCAR-5 ovarian) | growth (OVCAR-4 ovarian) | growth (SK-OV-3 ovarian) | growth (IGROV1 ovarian) | growth (HS 578T breast) | growth (NCI/ADR-RES ovarian) | growth (M14 melanoma) | growth (EKVX NSCLC) | growth (HCT-116 colon) | growth (COLO 205 colon)
CC1(C)N=C(N)N=C(N)N1c1cccc(C(=O)Nc2cccc(S(=O)(=O)F)c2)c1 | 99.8% | 104% | 114% | 108% | -26% (active) | 97.5% | 104% | 95.5% | 89.4% | 100% | 117% | 105% | 92.7% | 104% | – | – | – | –
CO[C@@H](c1ccccc1Cl)[C@H](C)OC(N)=O | 94.2% | 98.4% | 107% | 97.6% | – | 82.6% | 111% | 110% | 91.5% | 112% | 102% | 102% | 99.9% | 103% | 89.9% | 100% | 97.2% | –
Fc1ccc(C2=NN(c3ccccc3)C(c3sc(N(CCCl)CCCl)nc3Cl)C2)cc1 (stereo not given) | 64.2% | 86.3% | – | 117% | 79.4% | 83.1% | 83% | – | 91.5% | – | 76.5% | 82.7% | 74.5% | – | 92.2% | 84% | 68.2% | 88.6%
CC(C)(C)N(Cc1ccccc1)N=O | 90.3% | 93.9% | 94.6% | 102% | 104% | 98.4% | – | 99.2% | 98.4% | 98.2% | 96.2% | 103% | 109% | 113% | – | – | 106% | 108%
CC1(C)N=C(N)N=C(N)N1c1ccc(CCCCc2ccc(Cl)cc2S(=O)(=O)F)c(Cl)c1 | 3.95% (active) | 9.77% (active) | – | 30.3% | 18.7% | 13.1% | – | 17.8% | 31.4% | 50.3% | 44.2% | 30.7% | 65.5% | 53.3% | 18% | – | 14.9% | 15.9%
CCCCn1cc(C(=O)/C(C#N)=C/c2cc3ccccc3nc2Cl)c2cc(OC)ccc21 | 99.6% | 102% | 115% | – | 79% | 33.4% | -12% (active) | – | – | 95.5% | 94.5% | 61.2% | 88.6% | 91.7% | – | 93.9% | – | 104%
CC(C)(NC(=O)c1nn(CCCCCF)c2ccccc12)c1ccccc1 | 64.3% | 76.4% | 87% | 103% | – | 82.5% | – | 78.6% | 103% | 88.5% | 87.8% | – | 96.6% | 92.8% | 85.5% | 94.7% | 66.9% | –
O=C(O)c1nn(Cc2ccc(Cl)cc2)c2ccccc12 | 96.8% | 102% | 114% | 123% | 117% | 98.7% | 97.3% | 98.4% | 108% | 100% | 113% | – | 105% | – | 107% | – | 103% | 111%
C[CH2][Sn]([CH2]C)([CH2]C)[NH]S(=O)(=O)c1ccc(C)cc1 | 110% | 102% | 119% | 109% | – | 108% | 99.7% | 115% | – | 103% | 110% | 111% | 89.4% | 104% | 108% | 99% | – | –
O=C1NC(=O)C(Cc2ccccc2)(Cc2ccccc2)C(=O)N1 | 97.8% | 104% | 104% | 99.5% | – | 101% | 99.6% | 96.4% | 110% | 95.7% | 89.2% | 114% | 109% | 113% | 103% | 109% | 107% | 125%
CC1(C)N=C(N)N=C(N)N1c1ccc(OCCCCOc2ccc(S(=O)(=O)F)cc2)c(Cl)c1 | 5.92% (active) | 11.2% | 38.6% | 11.3% | 25.2% | 16% | – | 7.96% (active) | 30.7% | 57% | – | 33.1% | 60.3% | 103% | – | – | 11.2% | 20.4%
CCCCCCCC(=O)OCC/C=C/C1OC1C1OC(=O)/C=C\C=C\c2nc(oc2C)/C=C(/C)CCC2OC2C1OC(=O)NC(C)=O (stereo not given) | -80.3% (active) | 5.19% (active) | -44.5% (active) | 1.86% (active) | -16.8% (active) | – | – | -55.7% (active) | -22% (active) | 8.12% (active) | -38.5% (active) | -10.2% (active) | -1.2% (active) | -33.8% (active) | -20.4% (active) | -5.8% (active) | -24.4% (active) | -90.3% (active)
S=P(N1CCCCCC1)(N1CC1)N1CC1 | 102% | 104% | – | 98.5% | 104% | 94.4% | 82.6% | – | – | 117% | – | 90.1% | 122% | 104% | 103% | 119% | 99.8% | –
O=CN1N=C(c2ccccc2)CC1c1sc(N(CCCl)CCCl)nc1Cl (stereo not given) | 70.8% | 88.4% | – | 121% | 90.9% | 104% | 91.2% | – | 90.6% | – | 79.2% | 96% | 90.2% | 93.6% | – | 89.5% | 89.4% | 95.5%
c1cnc2c(c1)ccc1ncccc12 | 93.8% | 107% | – | – | 90.7% | 95.6% | 110% | – | 148% | 109% | 104% | – | 159% | 78.4% | 91% | 94.2% | 89.8% | 110%
CCC(CO)NC1CCCCC1 (stereo not given) | 68.1% | 93.8% | 81.2% | 70.8% | 84.7% | – | – | 97.6% | 92.4% | 89% | 102% | 53.9% | 91.2% | – | 84.6% | 90% | 26.8% | 43.2%
O=CN1N=C(c2ccc3c(c2)OCO3)CC1c1sc(N(CCCl)CCCl)nc1Cl (stereo not given) | 74.7% | 83.9% | 92.9% | 95.3% | 93.4% | 92.1% | – | – | 90.1% | 100% | 90% | 93.2% | 79.8% | 101% | 102% | 97.9% | 83.8% | 104%
COc1cc2c(cc1OC)CN(C)C(C)C2 (stereo not given) | 82.3% | 93.6% | 100% | – | 106% | 100% | 101% | 105% | 101% | 103% | 103% | 111% | 107% | 101% | 100% | 109% | 105% | 102%
O=S(=O)(F)c1ncnc2nc[nH]c12 | – | 98.5% | – | 103% | 98.1% | 101% | – | – | – | 102% | – | 103% | 77.1% | 93.8% | 100% | 103% | 100% | 115%
[N-]=[N+]=NC(C(=O)O)c1ccccc1 (stereo not given) | 87.3% | – | 99.5% | 106% | 100% | – | 83.9% | – | 102% | – | 99.5% | 98% | 113% | – | 101% | 99.7% | 101% | 104%
Nc1ncnc2c1c(C(=O)NO)cn2C1OC(CO)C(O)C1O (stereo not given) | -51.1% (active) | – | -18.7% (active) | 6.25% (active) | -15.4% (active) | -17.6% (active) | -7.79% (active) | -21.7% (active) | 16.5% | – | -18.2% (active) | – | -7.9% (active) | – | -53.8% (active) | 6.87% (active) | 7.69% (active) | -36.1% (active)
